# Assay results: PubChem BioAssay (NCI)
# Compounds without any hit were thinned out: in the full panel of roughly 83,000, 20% have a hit.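 Negative percent growth values reflect cell death: -40 means 40% of the cells present at the start died, and -100 means all died.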 Unmarked numbers belong to inactive results. How the source made its calls: active means growth percent below 10; inactive means the rest.
# Tested on: HL-60(TB) leukemia
# Assay: NCI-60 one-dose screen, 48 h (100 = growth as untreated, 0 = no growth, -100 = all killed)
# Conditions: 10 µM unless noted
row,Compound,growth [%]
1,COC(=O)c1ccc(NC(=O)Nc2ccc(C(=O)OC)cc2)cc1,92.8
2,COc1ccc(-c2nn(-c3cccc(Cl)c3)cc2C2CC(c3ccccc3)=NN2C(C)=O)cc1 (stereo not drawn),101
3,COc1ccc(C/C(C)=C(\c2ccc(Cl)cc2)c2ccc(OCCN3CCCC3)cc2)cc1,76.9
